# Assay results published in PubChem BioAssay (Tox21).
# The source made the active and inactive calls. A call without a number means that no potency is given here. Unless noted, calls come from the whole dose curve; as a rule, active = well fitted curve in the direction sought with a large enough effect in the repeat runs; inconclusive = weak or mixed curves; inactive = no such curve, though single readings can be large; an effect the other way counts as inactive or inconclusive.
# How the values were obtained:
# [1] = qHTS assay to identify small molecule antagonists of the thyroid receptor (TR) signaling pathway - cell viability counter screen (AID 743064); note: nearly all actives have a fitted effect of over 50% in size; note: potency is the fitted concentration of half-maximal effect
# Method in brief: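 GH3.TRE-Luc rat pituitary cells carrying a TRE-luciferase reporter were treated with compound plus 1 nM T3 (final) for 23.5 h at 37 °C. Viability was then read in the same wells by CellTiter-Fluor fluorescence after a further 30 min.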
# [2] = system: thyroid hormone receptor (rat, GH3 cells); assay: qHTS assay to identify small molecule agonists of the thyroid receptor (TR) signaling pathway (AID 743066; calls by dose curve)
# [3] = biological target: Estrogen receptor (Homo sapiens) (UniProt P03372); assay: qHTS assay to identify small molecule antagonists of the estrogen receptor alpha (ER-alpha) signaling pathway (AID 743069; active = well fitted curve in the direction sought with a large enough effect in the signal ratio in the repeat runs, not every such curve was filed as active; inconclusive = weak or mixed curves, or effect the other way; inactive = no such curve, though single readings can be large or run the other way; the % refers to the signal ratio; note: potency is the fitted concentration of half-maximal effect)
# Method in brief: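 ER-alpha-UAS-bla GripTite HEK293 line; 2% charcoal-stripped FBS overnight; plated, 4 hr 37C/5% CO2; cpd in DMSO + 17beta-estradiol, 18 hr 37C; LiveBLAzer B/G FRET substrate 2 hr RT; fluorescence intensity.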
# [4] = qHTS assay to identify small molecule antagonists of the estrogen receptor alpha (ER-alpha) signaling pathway - cell viability counter screen (AID 743074; calls by dose curve;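 note: HEK293 cells carrying ER-alpha-UAS-bla reporter stimulated with 17beta-estradiol; nearly all actives have a fitted effect of over 45% in size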)
# [5] = biological target: Estrogen receptor (Homo sapiens) (UniProt P03372); assay: qHTS assay to identify small molecule agonists of the estrogen receptor alpha (ER-alpha) signaling pathway (AID 743075; calls by dose curve;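 note: HEK293 GripTite cells with ER-alpha and UAS-driven beta-lactamase reporter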)
# [6] = biological target: Estrogen receptor (Homo sapiens) (UniProt P03372); assay: qHTS assay to identify small molecule agonists of the estrogen receptor alpha (ER-alpha) signaling pathway using the BG1 cell line (AID 743079); note: nearly all actives have a fitted effect of over 20% in size; note: potency is the fitted concentration of half-maximal effect
# [7] = qHTS assay to identify small molecule antagonists of the estrogen receptor alpha (ER-alpha) signaling pathway using the BG1 cell line (AID 743080; calls by dose curve;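 note: BG1 cells stimulated with 17beta-estradiol alongside compound; nearly all actives have a fitted effect of over 25% in size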; note: potency is the fitted concentration of half-maximal effect)
# Method in brief: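 Luciferase inhibition measured with ONE-Glo after 30 min at RT in BG1Luc4E2 cells given test compounds and 17beta-estradiol for 21.5 h at 37 C; CellTiter-Fluor viability read in the same wells beforehand.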
# [8] = qHTS assay to identify small molecule antagonists of the estrogen receptor alpha (ER-alpha) signaling pathway using the BG1 cell line - cell viability counter screen (AID 743081);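 note: compound given together with 17beta-estradiol as the ER stimulus; series mostly up to about 70 µM; nearly all actives have a fitted effect of over 45% in size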
# [9] = biological target: Aromatase (Homo sapiens) (UniProt P11511); assay: qHTS assay to identify aromatase inhibitors (AID 743083); note: nearly all actives have a fitted effect of over 55% in size; note: potency is the fitted concentration of half-maximal effect
# [10] = qHTS assay to identify aromatase inhibitors - cell viability counter screen (AID 743084);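 note: cells stimulated with testosterone during compound exposure; nearly all actives have a fitted effect of over 55% in size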; note: potency is the fitted concentration of half-maximal effect
# [11] = biological target: Peroxisome proliferator-activated receptor gamma (Homo sapiens) (UniProt P37231); assay: qHTS assay to identify small molecule agonists of the peroxisome proliferator-activated receptor gamma (PPARg) signaling pathway (AID 743094; active = well fitted activation curve with a large enough effect in the signal ratio in the repeat runs, not every such curve was filed as active; inconclusive = weak or mixed curves, or effect the other way; inactive = no such curve, though single readings can be large or run the other way; the % refers to the signal ratio)
# Method in brief: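 Stably transfected HEK293H cells (GeneBLAzer PPARg UAS-bla) were incubated with test substances for 17 h at 37C after a 5 h pre-incubation; beta-lactamase activity was then detected by FRET substrate fluorescence.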
# [12] = biological target: Peroxisome proliferator-activated receptor gamma (Homo sapiens) (UniProt P37231); assay: qHTS assay to identify small molecule antagonists of the peroxisome proliferator-activated receptor gamma (PPARg) signaling pathway (AID 743191; calls by dose curve; note: series mostly up to about 63 µM; nearly all actives have a fitted effect of over 30% in size)
# Method in brief: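 Beta-lactamase reporter under UAS control in HEK293H PPARg-bla cells; compound treatment 17 h at 37C. Read-out: fluorescence intensity after 1 h room-temperature incubation with LiveBLAzer B/G FRET substrate.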
# [13] = qHTS assay to identify small molecule antagonists of the peroxisome proliferator-activated receptor gamma (PPARg) signaling pathway - cell viability counter screen (AID 743194); note: nearly all actives have a fitted effect of over 55% in size
# Method in brief: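 Viability was measured as CellTiter-Glo luminescence in GeneBLAzer PPARg UAS-bla HEK293H cells. These cells had been exposed 17 h at 37 C to compounds together with rosiglitazone at 50 nM final, with the beta-lactamase readout taken in the same wells.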
# [14] = qHTS assay for small molecule agonists of the antioxidant response element (ARE) signaling pathway (AID 743202; active = well fitted activation curve with a large enough effect in the signal ratio in the repeat runs, not every such curve was filed as active; inconclusive = weak or mixed curves, or effect the other way; inactive = no such curve, though single readings can be large or run the other way; the % refers to the signal ratio; note: potency is the fitted concentration of half-maximal effect)
# Method in brief: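 Quantitative high-throughput format in HepG2 cells bearing an integrated ARE-beta-lactamase reporter. Compound exposure lasted 16 h at 37 C, and fluorescence was read 2 h after adding LiveBLAzer B/G substrate at room temperature.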
# [15] = qHTS assay for small molecule agonists of the antioxidant response element (ARE) signaling pathway - cell viability counter screen (AID 743203; calls by dose curve; note: nearly all actives have a fitted effect of over 55% in size)
# Method in brief: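 Cells (ARE-bla HepG2, 2,000/well) receive DMSO-dissolved compounds after a 5 hrs rest. Plates incubate 16 hrs at 37C/5% CO2. CellTiter-Glo luminescence is then recorded after 30 min at room temperature.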
# [16] = qHTS assay for small molecule activators of the heat shock response signaling pathway (AID 743210; active = well fitted activation curve with a large enough effect in the signal ratio in the repeat runs, with a control signal flat, not every such curve was filed as active; inconclusive = weak or mixed curves; the % refers to the signal ratio;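 note: HeLa cells with beta-lactamase reporter driven by heat shock elements; series mostly up to about 63 µM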)
# Method in brief: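 HeLa HSE-bla cells, overnight plating; cpd in DMSO 5 h, 37 C; LiveBLAzer B/G FRET substrate 2.5 h RT; fluorescence intensity read.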
# [17] = biological target: Aryl hydrocarbon receptor (Homo sapiens) (UniProt P35869); assay: qHTS assay to identify small molecule that activate the aryl hydrocarbon receptor (AhR) signaling pathway (AID 743085); note: nearly all actives have a fitted effect of over 15% in size; note: potency is the fitted concentration of half-maximal effect;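 for activation: HG2L7.5c1 human HepG2 liver cells with stably integrated DRE-driven firefly reporter; series mostly up to about 70 µM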
# Method in brief: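 HepG2 cells (HG2L7.5c1) stably carrying a firefly luciferase reporter driven by 20 dioxin responsive elements were exposed to compound for 24 h at 37C after a 5 h settling period; luminescence rise (ONE-Glo) indicated activation.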
# [18] = qHTS assay to identify small molecule that activate the aryl hydrocarbon receptor (AhR) signaling pathway - cell viability counter screen (AID 743086); note: nearly all actives have a fitted effect of over 45% in size; note: potency is the fitted concentration of half-maximal effect
# Method in brief: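 Cytotoxicity counter screen: CellTiter-Fluor signal (30 min, 37 C) in 4000 HepG2 cells/well carrying the DRE-luciferase reporter, following 24 h compound exposure at 37 C.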
# [19] = qHTS assay for small molecule activators of the heat shock response signaling pathway - cell viability counter screen (AID 743209); note: nearly all actives have a fitted effect of over 50% in size
# Method in brief: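 Quantitative HTS format, Tox21 10K library. HeLa cells carrying an HSE-driven beta-lactamase reporter were treated 5 h at 37 C, then assessed for viability by CellTiter-Glo luminescence.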
# [20] = qHTS assay to identify small molecule antagonists of the thyroid receptor (TR) signaling pathway (AID 743065); note: nearly all actives have a fitted effect of over 55% in size; note: potency is the fitted concentration of half-maximal effect
# Method in brief: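 Antagonism measured as loss of luciferase signal in GH3 cells stably carrying a TRE-luciferase reporter, co-treated with compound and T3 (1 nM final) for 23.5 h at 37 C. Viability was read in the same well by CellTiter-Fluor.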
# Aromatase (Homo sapiens), sequence (P11511 whole entry, looked up): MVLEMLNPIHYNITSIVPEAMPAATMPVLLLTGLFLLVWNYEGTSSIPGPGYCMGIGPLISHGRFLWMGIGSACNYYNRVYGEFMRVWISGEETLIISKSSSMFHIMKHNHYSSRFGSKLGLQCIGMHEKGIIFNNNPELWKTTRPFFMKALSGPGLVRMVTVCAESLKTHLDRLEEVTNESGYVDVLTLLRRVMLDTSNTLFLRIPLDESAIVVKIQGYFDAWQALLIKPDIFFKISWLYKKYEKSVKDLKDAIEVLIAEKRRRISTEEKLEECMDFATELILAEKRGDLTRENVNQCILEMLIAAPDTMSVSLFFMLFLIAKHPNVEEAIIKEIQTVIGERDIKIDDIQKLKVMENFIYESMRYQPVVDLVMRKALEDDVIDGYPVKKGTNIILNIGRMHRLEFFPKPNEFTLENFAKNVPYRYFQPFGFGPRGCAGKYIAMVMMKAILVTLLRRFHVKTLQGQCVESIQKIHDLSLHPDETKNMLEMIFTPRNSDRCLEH
# Aryl hydrocarbon receptor (Homo sapiens), sequence (P35869 whole entry, looked up): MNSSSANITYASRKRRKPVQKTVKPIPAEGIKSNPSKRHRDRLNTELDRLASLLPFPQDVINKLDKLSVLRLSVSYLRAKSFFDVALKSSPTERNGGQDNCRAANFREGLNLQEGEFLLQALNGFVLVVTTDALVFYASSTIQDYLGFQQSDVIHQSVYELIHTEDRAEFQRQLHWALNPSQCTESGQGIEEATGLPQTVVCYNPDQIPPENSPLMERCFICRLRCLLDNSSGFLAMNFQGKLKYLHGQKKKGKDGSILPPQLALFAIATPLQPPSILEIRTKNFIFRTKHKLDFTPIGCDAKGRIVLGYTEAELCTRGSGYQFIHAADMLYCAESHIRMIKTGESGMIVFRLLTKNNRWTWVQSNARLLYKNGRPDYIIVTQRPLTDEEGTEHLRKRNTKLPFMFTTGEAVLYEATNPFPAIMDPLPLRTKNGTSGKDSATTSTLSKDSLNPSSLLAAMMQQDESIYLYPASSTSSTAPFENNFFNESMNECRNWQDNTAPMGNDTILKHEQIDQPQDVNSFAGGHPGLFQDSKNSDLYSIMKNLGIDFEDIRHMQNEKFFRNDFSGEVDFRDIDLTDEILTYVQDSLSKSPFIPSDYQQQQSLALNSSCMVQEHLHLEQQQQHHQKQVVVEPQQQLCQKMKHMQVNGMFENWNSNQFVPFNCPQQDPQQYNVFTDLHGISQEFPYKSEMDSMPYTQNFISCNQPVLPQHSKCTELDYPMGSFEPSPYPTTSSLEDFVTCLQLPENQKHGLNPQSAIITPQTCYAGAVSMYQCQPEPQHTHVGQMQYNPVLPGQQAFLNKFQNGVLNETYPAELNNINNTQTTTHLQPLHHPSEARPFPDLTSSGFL
# Estrogen receptor (Homo sapiens), sequence (P03372 whole entry, looked up): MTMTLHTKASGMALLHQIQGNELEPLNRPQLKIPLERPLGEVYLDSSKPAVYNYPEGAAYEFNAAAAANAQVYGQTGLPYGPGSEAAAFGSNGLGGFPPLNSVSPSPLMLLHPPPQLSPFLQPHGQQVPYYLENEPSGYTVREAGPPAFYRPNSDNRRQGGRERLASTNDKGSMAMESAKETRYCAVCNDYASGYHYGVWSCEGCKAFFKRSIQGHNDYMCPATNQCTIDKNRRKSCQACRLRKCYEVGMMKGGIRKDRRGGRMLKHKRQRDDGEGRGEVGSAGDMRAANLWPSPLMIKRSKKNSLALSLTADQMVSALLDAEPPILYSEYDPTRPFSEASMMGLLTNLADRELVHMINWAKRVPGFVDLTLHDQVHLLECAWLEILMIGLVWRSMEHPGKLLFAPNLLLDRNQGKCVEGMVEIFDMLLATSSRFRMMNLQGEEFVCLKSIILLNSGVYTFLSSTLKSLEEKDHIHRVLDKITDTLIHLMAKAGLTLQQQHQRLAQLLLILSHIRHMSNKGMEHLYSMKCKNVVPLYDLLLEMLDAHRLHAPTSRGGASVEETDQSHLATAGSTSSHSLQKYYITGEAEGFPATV
# Peroxisome proliferator-activated receptor gamma (Homo sapiens), sequence (P37231 whole entry, looked up): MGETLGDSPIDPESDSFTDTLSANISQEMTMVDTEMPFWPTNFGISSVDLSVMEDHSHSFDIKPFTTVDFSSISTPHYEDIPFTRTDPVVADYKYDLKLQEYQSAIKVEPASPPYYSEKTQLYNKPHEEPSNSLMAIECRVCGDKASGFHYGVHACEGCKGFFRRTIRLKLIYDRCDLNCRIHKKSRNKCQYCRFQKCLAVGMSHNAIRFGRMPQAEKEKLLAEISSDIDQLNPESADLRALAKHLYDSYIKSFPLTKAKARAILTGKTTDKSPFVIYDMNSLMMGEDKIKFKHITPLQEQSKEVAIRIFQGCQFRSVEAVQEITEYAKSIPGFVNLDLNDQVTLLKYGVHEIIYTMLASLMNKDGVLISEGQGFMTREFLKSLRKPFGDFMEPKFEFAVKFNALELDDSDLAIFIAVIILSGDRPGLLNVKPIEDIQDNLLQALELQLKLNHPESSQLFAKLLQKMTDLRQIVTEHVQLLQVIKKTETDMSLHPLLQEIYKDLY
Structure (SMILES),Potency [1],Potency [2],Potency [3],outcome [4],Potency [5],Potency [6],Potency [7],Potency [8],Potency [9],Potency [10],Potency [11],Potency [12],Potency [13],Potency [14],Potency [15],outcome [16],Potency [17],Potency [18],Potency [19],Potency [20]
CCN(CC)CCNC(C(=O)OCCC(C)C)c1ccccc1 (stereo not given),inactive,inactive,inactive,inactive,inactive,inactive,inactive,inactive,inactive,inactive,inactive,inactive,inactive,inactive,inactive,inactive,,,,
O=C(O)Cc1sc(-c2ccccc2)nc1-c1ccc(Cl)cc1,inactive,inactive,,inactive,inactive,inactive,inactive,inactive,inactive,inactive,,,inactive,inactive,inactive,inactive,10.6 µM (active),inactive,inactive,
Cc1c(Cn2ccnc2)c2ccccc2n1CCC(=O)O,inactive,inactive,,,,,,inactive,inactive,inactive,inactive,,inactive,,inactive,inactive,,inactive,inactive,inactive
c1ccc(-c2nc[nH]c2-c2ccccc2)cc1,inactive,inactive,,inactive,,,,inactive,inactive,inactive,inactive,inactive,,,inactive,inactive,inactive,inactive,inactive,
CN1CCN(C2=Nc3cc(Cl)ccc3Nc3ccccc32)CC1,13.3 µM (active),,,inactive,inactive,,inactive,inactive,inactive,inactive,,,inactive,,inactive,inactive,,,inactive,23.7 µM (active)
CN(C)CC/C=C1\c2ccccc2COc2ccccc21,13.3 µM (active),,,inactive,,,,inactive,inactive,inactive,,,inactive,inactive,inactive,inactive,inactive,inactive,inactive,23.7 µM (active)
C[Si](C)O[Si](C)(C)O[Si](C)(C)O[Si](C)C,inactive,,inactive,inactive,inactive,inactive,inactive,inactive,inactive,inactive,inactive,inactive,,inactive,inactive,,inactive,inactive,inactive,inactive
O=C(O)[C@@H]1[C@H]2C[C@H]3c4[nH]c5ccccc5c4CCN3C[C@@H]2CC[C@@H]1O,inactive,inactive,inactive,inactive,inactive,inactive,,inactive,inactive,inactive,inactive,,inactive,inactive,inactive,,7.17 µM (active),inactive,inactive,
S=C(S)NCCNC(=S)S,inactive,inactive,,,,,,inactive,inactive,inactive,inactive,,inactive,60 µM (active),inactive,inactive,,inactive,inactive,inactive
CCc1nn(C2CCCCC2)c2cc(C3(C#N)CCC(C(=O)O)CC3)ccc12 (stereo not given),34.4 µM (active),,13.8 µM [inconclusive] (active),inactive,,inactive,inactive,inactive,38.6 µM (active),54.5 µM (active),,,,27.3 µM (active),inactive,inactive,inactive,24.3 µM (active),inactive,61.1 µM (active)
CN1CCC(=C2c3ccccc3C=Cc3ccccc32)CC1,15 µM (active),inactive,,,inactive,inactive,,inactive,inactive,inactive,inactive,,,inactive,inactive,inactive,,inactive,inactive,16.8 µM (active)
CCCCOc1ccc(CC(=O)NO)cc1,inactive,inactive,,,,,,inactive,inactive,inactive,inactive,inactive,inactive,,inactive,inactive,,inactive,inactive,inactive
CCOC(=O)[C@H](CCc1ccccc1)N[C@H]1CCc2ccccc2N(CC(=O)O)C1=O,5.31 µM (active),,,inactive,,,,inactive,15 µM (active),,,,inactive,,,,inactive,inactive,,8.41 µM (active)
CCCCCc1ccc(N)cc1,inactive,inactive,,,inactive,inactive,,inactive,,inactive,,,inactive,,,inactive,inactive,inactive,inactive,inactive
CCOc1nc2cccc(C(=O)O)c2n1Cc1ccc(-c2ccccc2-c2nn[nH]n2)cc1,29.8 µM (active),,0.425 µM [inconclusive] (active),inactive,inactive,0.0376 µM (active),2.66 µM (active),inactive,inactive,inactive,inactive,inactive,inactive,,inactive,inactive,inactive,inactive,inactive,29.8 µM (active)
O=C(CCN1CCN2CCCC2C1)N1c2ccccc2Sc2ccc(Cl)cc21 (stereo not given),21.1 µM (active),,inactive,inactive,inactive,inactive,inactive,,inactive,inactive,inactive,,inactive,,inactive,inactive,inactive,23.7 µM (active),inactive,18.8 µM (active)
CCCCCC(CO)CCC (stereo not given),inactive,inactive,,inactive,,,,,inactive,inactive,inactive,,inactive,inactive,inactive,,inactive,inactive,inactive,inactive
CN1CCC(=C2c3ccccc3CCc3sccc32)CC1,21.1 µM (active),,inactive,inactive,inactive,,inactive,inactive,inactive,inactive,inactive,,,,inactive,,inactive,,inactive,26.6 µM (active)
